Measurements: PMC4336329 (PLoS ONE, 2015)
Out of some 310,000 compounds screened, about 2,200 (0.71%) showed an effect of 50% or more. Effects have a minus sign here. The sample as a whole holds a higher share of strong results than the screen did.

Each molecule was assayed against human ether-à-go-go-related gene (hERG) potassium channel (human, UniProt Q12809) (assay: primary screen, population patch clamp on CHO cells stably expressing hERG; higher = less effect of the substance).
Sequence of human ether-à-go-go-related gene (hERG) potassium channel (Q12809 whole entry, looked up): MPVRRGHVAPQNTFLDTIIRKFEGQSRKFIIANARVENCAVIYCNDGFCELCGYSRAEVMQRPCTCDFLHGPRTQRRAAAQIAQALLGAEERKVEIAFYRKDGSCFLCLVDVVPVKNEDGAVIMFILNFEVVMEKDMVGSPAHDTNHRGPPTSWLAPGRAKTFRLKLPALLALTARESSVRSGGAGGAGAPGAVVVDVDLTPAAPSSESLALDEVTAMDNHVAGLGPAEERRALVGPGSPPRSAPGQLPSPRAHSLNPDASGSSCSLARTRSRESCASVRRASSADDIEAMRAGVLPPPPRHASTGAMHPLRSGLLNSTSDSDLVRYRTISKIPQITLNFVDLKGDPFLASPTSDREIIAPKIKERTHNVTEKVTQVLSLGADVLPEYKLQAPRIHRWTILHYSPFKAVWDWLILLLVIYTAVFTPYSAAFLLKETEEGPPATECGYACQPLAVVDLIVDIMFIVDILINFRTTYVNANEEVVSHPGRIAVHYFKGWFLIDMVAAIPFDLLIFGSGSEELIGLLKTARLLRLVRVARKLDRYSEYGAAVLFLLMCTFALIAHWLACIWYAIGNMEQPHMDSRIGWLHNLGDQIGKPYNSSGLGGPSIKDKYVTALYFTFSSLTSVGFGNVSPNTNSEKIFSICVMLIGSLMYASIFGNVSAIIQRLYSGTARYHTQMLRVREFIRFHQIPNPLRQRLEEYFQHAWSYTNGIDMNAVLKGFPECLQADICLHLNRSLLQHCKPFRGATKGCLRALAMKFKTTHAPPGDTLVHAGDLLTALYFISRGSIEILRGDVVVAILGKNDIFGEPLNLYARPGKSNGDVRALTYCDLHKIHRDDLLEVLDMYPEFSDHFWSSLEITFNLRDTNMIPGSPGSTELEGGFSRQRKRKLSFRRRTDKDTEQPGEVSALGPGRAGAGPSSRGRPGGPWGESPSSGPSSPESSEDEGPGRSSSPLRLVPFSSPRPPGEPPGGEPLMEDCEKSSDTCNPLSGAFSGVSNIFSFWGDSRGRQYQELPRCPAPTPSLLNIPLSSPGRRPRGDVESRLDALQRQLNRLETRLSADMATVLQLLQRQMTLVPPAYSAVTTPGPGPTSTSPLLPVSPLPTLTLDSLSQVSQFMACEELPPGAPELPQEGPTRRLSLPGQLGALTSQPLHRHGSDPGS

Row | SMILES | hERG current change (%, negative = inhibition) at 1uM [%]
1 | COC(=O)CCCNS(=O)(=O)c1ccc2ccccc2c1 | 10.7
2 | CCCc1[nH]n(-c2ccc([N+](=O)[O-])cc2)c(=O)c1C=NCCc1ccc(OC)c(OC)c1 | 4.23
3 | COc1ccc(N/C=C/C(=O)c2ccccc2)cc1 | 11
4 | CSC(=NC#N)N1CCN(c2ccc([N+](=O)[O-])cc2)CC1 | -80.9
5 | CCC1C(=O)CC(c2ccccc2)NC1c1ccccc1 (stereo not drawn) | 5.67
6 | O=C(NCc1ccco1)C1CCN(S(=O)(=O)c2ccccc2C(F)(F)F)CC1 | 12.6
7 | Br.CC1(C(=O)CSc2n[nH]c(-c3ccccc3Cl)n2)CCC(=O)O1 (stereo not drawn) | 8.24
8 | COc1ccc(-n2nc(C(=O)NCC(=O)N3CCCCC3)c3ccccc3c2=O)c(OC)c1 | 15.2
9 | CC[C@]12CCCN3CCc4c(n(c5ccccc45)[C@](O)(C(=O)OC)C1)[C@@H]32 | -69.4
10 | CCCN(CCC)CCCNC(=O)c1cn(CC)c2ccc(S(=O)(=O)N(C)C3CCCCC3)cc2c1=O | -46.1
11 | Brc1csc(C=Nc2ccc3c(c2)OCCOCCOCCOCCO3)c1 | -78.1
12 | CC(C)C(Sc1nc(-c2ccccc2)cc(-c2ccccc2)c1C#N)C(=O)O (stereo not drawn) | 9.23
13 | Cc1ccc(S(=O)(=O)N2CCN(S(=O)(=O)c3ccc(C)cc3)C2c2ccccc2)cc1 | 3.23
14 | COc1ccc(C2c3ccc4ccccc4c3Oc3ncn(CCO)c(=N)c32)cc1OC (stereo not drawn) | -13.9
15 | COc1ccc(-c2cc(C3CCN(Cc4cccc(C(F)(F)F)c4)CC3)[nH]n2)cc1 | -13
16 | c1ccc(-c2oc3ncnc(NCCCN4CCOCC4)c3c2-c2ccccc2)cc1 | 0.244
17 | CC[n+]1c(/C=C/Nc2ccccc2)sc2ccccc21.[I-] | -62.8
18 | NC(=O)NCCCC(NC(=O)c1ccc(C#CC2(O)CCCCC2)cc1)C(=O)O (stereo not drawn) | 8.16
19 | Cc1ccc(CCC(=O)Nc2ccccc2F)s1 | 4.84
20 | COc1ccccc1Nc1nc(N)nc(CN2CCC(C)CC2)n1 | -37.3
21 | Brc1ccc(NC(c2ccccc2)c2ccncc2)cc1.Cl (stereo not drawn) | 17.3
22 | OCC1(Cc2ccccc2)CCCN(C2CCCC2)C1 (stereo not drawn) | -3.43

Row | SMILES | hERG current change (%, negative = inhibition) at 1uM [%]
23 | CC(C)c1cc(N=NC(N)=O)cc(C(C)C)c1O | 6.77
24 | O=C1NC(=Nc2cccc([N+](=O)[O-])c2)SC1(CO)CO | 2.12
25 | COc1ccc(C(=O)N2CCN(CCc3ccccn3)CC2)cc1.Cl | -66.6
26 | COc1ccc(S(=O)(=O)N2CCOCC2)cc1NC(=O)c1ccc(-n2nc(C)cc2C)cc1 | 6.25
27 | COc1ccc(C[C@H]2CN3C(=NC[C@H]3C)N2CCNC(=O)c2ccc(C)c(Br)c2)cc1 | -70.9
28 | CCC(C)N=C1Sc2nc3ccc(C)cc3cc2CN1CCOC (stereo not drawn) | -60.4
29 | COCCCNC(=O)CS(=O)(=O)Cc1nc(-c2cccc(OC)c2)oc1C | 11.3
30 | Cc1cccn2c(=O)c3cc(C(=O)NC(C)c4ccccc4)c(=N)n(CCCn4ccnc4)c3nc12 (stereo not drawn) | -10.8
31 | CCCCNC(=O)[C@H]1C[C@H]1[C@@H](O)[C@H](CO)NC(=O)[C@H](Cc1ccccc1)NC(=O)OC(C)(C)C | 11.5
32 | C[C@@H](CN1C2=NC[C@H](Cc3ccc(O)cc3)N2C[C@H]1Cc1ccc(O)cc1)NC(=O)CCC1CCCCC1 | 12.5
33 | NC(=O)C1CCN(CC(=O)Nc2cc(S(=O)(=O)N3CCOCC3)ccc2N2CCCC2)CC1 | -1.18
34 | CC(C)Cc1ccc(C(C)C(N)=Nc2ccc(O)cc2)cc1.Cl (stereo not drawn) | -71.8
35 | O=C(CSc1ccccc1)N1CCCC(N2CCN(c3ccccc3)CC2)C1 (stereo not drawn) | 2.18
36 | O=C(O)CCC(=O)NNC(=O)c1cccs1 | 15.5
37 | CCCn1ncc(CN2CCC(n3nccc3NC(=O)c3ccccc3OC)CC2)c1C | -73.2
38 | COc1cccc(N2CCN(Cc3nc(N)nc(Nc4ccccc4OC)n3)CC2)c1 | 10.2
39 | CN1CCN(C(=O)/C(=C/c2ccc(F)cc2)c2ccsc2)CC1.Cl | -52.8
40 | COc1ccc(CCNC(=O)/C(=C/c2cccnc2)NC(=O)c2ccccc2)cc1 | 3.27
41 | CCOC(=O)N1CCN(c2ccnc3cc(Cl)ccc23)CC1 | -36.7
42 | CC(C)(C)OC(=O)N1CCC(c2cc(-c3cccs3)n[nH]2)CC1 | 4.89
43 | COc1cc(NC(=O)[C@H]2CSCN2C(=O)[C@@H]2CCC(=O)N2)cc(OC)c1OC | 10.8
44 | Cc1nc2ccccn2c1CN(C)C(=O)C1CCC(=O)N(CCc2cccc(F)c2)C1 (stereo not drawn) | -10.4

Row | SMILES | hERG current change (%, negative = inhibition) at 1uM [%]
45 | CCOc1ccc(NS(=O)(=O)c2ccc(NS(=O)(=O)c3ccc(SC)cc3)cc2)cc1 | 9.23
46 | OC(c1ccccc1)(c1ccc(Cl)cc1)C1CN2CCC1CC2 (stereo not drawn) | -11.9
47 | Cc1ccc(N(CC(O)CN2CCOCC2)S(=O)(=O)c2ccc3ccccc3c2)cc1 (stereo not drawn) | -55.6
48 | C/C(N)=C(/C#N)C(=O)COC(=O)CCSc1ccccc1Cl | 12.1
49 | CCOc1ccc(NS(=O)(=O)c2ccc3ncsc3c2)cc1 | 12.1
50 | CCOCCCNC(=O)c1cn(C)c(=O)c2cc(OC)c(OC)cc12 | 9.51
51 | Cc1ccc(N2CCN(c3ncccc3[N+](=O)[O-])CC2)c(C)c1 | 17.2
52 | C[C@@H]1CC[C@@]2(O[C@@H](CCO)C[C@@H](O)[C@@H]2O)O1 | 20.7
53 | O=CN1CCCN(C(=O)CC2C(=O)NCCN2Cc2cccc(Oc3ccccc3)c2)CC1 (stereo not drawn) | -14.6
54 | Cc1nonc1NC(=O)CSc1nnc(-c2ccoc2C)n1C | 9.71
55 | O=C(CCS(=O)(=O)c1ccc(Br)cc1)N1CCN(c2ccccc2Cl)CC1 | 2.11
56 | C=CCn1c(SCC(=O)NNC(=O)Nc2cccc(Cl)c2)nnc1-c1ccccc1 | 6.04
57 | COc1cccc2c1OCC(C(=O)OCc1cccnc1)=C2 | 10.4
58 | Cc1ccccc1OCC(=O)OCC(=O)c1ccc[nH]1 | 10.2
59 | COc1ccc(C(=O)CN(C(=O)c2ccc(Cl)cc2)N2C(=O)C3CCCCC3C2=O)cc1 (stereo not drawn) | 10.8
60 | CCCCCn1c(SC(C)C(C)=O)nc2c1c(=O)[nH]c(=O)n2C (stereo not drawn) | -91.2
61 | Cc1cc(-n2cccn2)ccc1CN1CCN(CC(C)C)C(CCO)C1 (stereo not drawn) | 0.354
62 | Cc1ccccc1NC(=O)NCCc1ccc(Cl)cc1 | 8.42
63 | NC(=O)c1ccc(NC(=O)CCCNC(=O)c2ccc(Cl)cc2)cc1 | 16.6
64 | O=C(O)C(Cc1c[nH]c2ccccc12)NS(=O)(=O)c1ccc(Cl)c(C(F)(F)F)c1 (stereo not drawn) | 7.86
65 | Cc1sc2ncnc(NCC(C)(C)N3CCOCC3)c2c1C | -63.6
66 | O=c1[nH]c(CN2CCOCC2)nc2cc(Cl)ccc12 | 4.78

Row | SMILES | hERG current change (%, negative = inhibition) at 1uM [%]
67 | O=C1C2CCCN2C(=O)N1CCCCN1CCN(c2ccccc2)CC1 (stereo not drawn) | 1.66
68 | CCC(O)(CCN1CCCCC1)c1ccccc1 (stereo not drawn) | 3.27
69 | COc1ccc(CN2CCC(C(=O)N3CCN(c4ccccc4F)CC3)CC2)cc1OC | 3.9
70 | CCN(C(=O)CSc1n[nH]c(-c2cccs2)n1)C1CCS(=O)(=O)C1 (stereo not drawn) | 11.8
71 | CCOC(=O)C1CCN(S(=O)(=O)c2ccc(Br)c(OCC)c2)CC1 | 0.854
72 | NS(=O)(=O)c1ccc(CCNc2nc(CN3CCCCC3)nc3sc4c(c23)CCC4)cc1 | -53
73 | CC(NC(=O)CSCc1ccc(Br)cc1)c1ccccc1 (stereo not drawn) | 9.08
74 | Cc1ccc(NC(=O)c2cc(NC(=O)CCC(=O)O)ccc2N2CCCCC2)cc1 | 11.9
75 | CN1CCN(c2ccc(CNS(=O)(=O)Cc3cccc(C(F)(F)F)c3)cc2)CC1 | 7.74
76 | Cc1cccc(NC(=O)CNC(=O)COc2ccc(C(=O)c3ccc(F)cc3)cc2)c1C | 1.92
77 | CN1CCc2c1nc1ccccc1c2N.O=C(O)c1cc([N+](=O)[O-])ccc1Cl | 7.96
78 | Cc1ccc(S(=O)(=O)N2CCC(=O)N(CCOCc3cccc(F)c3)CC2)cc1 | 7.15
79 | CCCCn1cnc2c(c(-c3ccccc3)c(-c3ccccc3)n2Cc2ccco2)c1=N | -45.6
80 | C=CCc1cc(Cl)ccc1OCCCn1ccnc1.O=C(O)C(=O)O | 7.27
81 | CC1CCCCN1CC(O)COc1ccc(OCC(O)CN2CCCCC2C)cc1 (stereo not drawn) | 13.5
82 | COc1ccc(C(=O)N2CCN(C3CCCCC3)CC2)c(OC)c1 | -75
83 | CCc1cc(C(c2ccc(F)cc2)N2CCOCC2)c(NC(=O)c2ccccc2)s1 (stereo not drawn) | 11.2
84 | OCCC1CN(CC(c2ccccc2)c2ccccc2)CCN1C1CCCC1 (stereo not drawn) | -74.5
85 | CCOC(=O)C1=C(Cn2cnc3ccccc32)NC(=O)NC1c1cc(C)ccc1C (stereo not drawn) | 12.2
86 | CCOc1ccc(-n2c(SCC(=O)Nc3nccs3)nnc2-c2ccoc2C)cc1 | -35.1
87 | CCOc1ccc(CN2CCN(Cc3nc(C(C)C)cs3)CC2CCO)cc1 (stereo not drawn) | -85.5
